High-throughput results: PubChem, several laboratories
Only some compounds are listed: those with a hit (about 2.1% of all), similar ones and a draw of the others.
SMARCA2 act – activators of SMARCA2 function; MG213 cells, MMTV-luciferase reporter, dexamethasone, overnight; actives 1% (n = 370,000); activation, % at 9.1 µM; in the data active means activation above about 7.8%
MsrA inhibitor – bovine MsrA inhibition. actives 0.75% (n = 360,000). purified bovine MsrA, absorbance read-out. AID 651718. inhibition, % at 15.5 µM; in the data active means inhibition above about 4.5%
MsrA act – activates bovine MsrA enzyme. actives 0.3% (n = 360,000). AID 602163. activation, % at 10.6 µM. purified bovine MsrA, absorbance read-out; in the data active means activation above about 7.5%
ABCB6 inh 2 – human ABCB6 transporter inhibition; Q9NP58; K562-ABCB6 porphyrin accumulation, flow cytometry, 1 h; hits give low values; fluorescence ratio to DMSO, % at 10 µM; actives 0.19% (n = 360,000);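 active means fluorescence ratio to DMSO below 75%, the collection mean minus 3 SD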;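 further: signal is porphyrin accumulated inside mitochondria; lower ratio means ABCB6 inhibition with less porphyrin fluorescence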
SMARCA2 conf – SMARCA2 activation, confirmation screen; shares compounds with SMARCA2 act; MG213 cells, MMTV-luciferase with dexamethasone, luminescence, overnight; MG213 cells expressing E1A, Rb sequestered; DMSO wells 0%, reference activator 100%; activation, % at 9.1 µM; actives 30% (n = 3,500); AID 652260;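 active means activation above its plate's cutoff, the mean activation of tested wells plus 3 SD, cut at about 7.9% in these data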
VP16 Luc act – GAL4-VP16 reporter activation counter-screen | shares compounds with SMARCA2 act | HEK293 GAL4-VP16 pG5luc reporter, luciferase luminescence; scaled: DMSO wells 0%, SAHA wells 100% | activation, % at 9.1 µM | actives 41% (n = 3,500);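 active means activation above the solvent-only control well mean plus 3 SD, averaged across control plates, cut at about 5.2% in these data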
A number is an active result; - = inactive; . = no result given.

SMILES | SMARCA2 act | MsrA inhibitor | MsrA act | ABCB6 inh 2 | SMARCA2 conf | VP16 Luc act
COc1ccc(-c2nc(C#N)c(NCC3CCCO3)o2)cc1 (stereo not drawn) | 10.0 | - | - | - | 9.7 | -
COc1ccc(CCNC(=O)Cn2ncc3c2-c2cc(C)ccc2OC3)cc1 | - | . | . | . | . | .
CCOC(=O)c1csc(Nc2nc3ccc(F)cc3s2)n1 | 11.2 | - | - | - | - | 20.5
Cc1ccc(C#N)c(SCC(=O)Nc2nccs2)n1 | 14 | - | - | - | - | -
O=C(N/N=C/C(Cl)=C/c1ccccc1)c1ccccn1 | - | - | - | - | . | .
COc1ccc2oc(C(=O)OCC(=O)N3CCCCC3C)c(C)c2c1 (stereo not drawn) | 8.4 | - | - | - | - | -
COc1cccc(C(=O)Nc2nnc(-c3cccs3)s2)c1 | 8.3 | - | - | - | 12 | 14
CCOC(=O)[C@]12CCCCC/C=C\1N(Cc1ccc(OC)cc1)C(=O)[C@H]2CC(=O)N1CCN(C(=O)C2CC2)CC1 | - | . | . | . | . | .
N#C/C(=C\c1ccc(OC(=O)c2cccs2)cc1)c1nc2ccccc2[nH]1 | 12.8 | - | - | - | 8.5 | 6.2
CCCN(CCC)CCCNC(=S)Nc1ccc2nc(N3CCN(CC)CC3)cc(C)c2c1 | 9.4 | - | - | - | - | -
Cc1ccc(-c2ccc(CCC(=O)O)n2NC(N)=S)cc1 | 8.4 | - | - | - | - | -
O=c1cc(NCCCO)c2ccccc2o1 | - | - | - | - | . | .
O=C(NC1CCCCN(Cc2ccc(OC(F)(F)F)cc2)C1=O)c1ccc2ccccc2c1 (stereo not drawn) | - | . | . | . | . | .
CC1CN(c2nc3ccccc3nc2SCC(=O)N2CCN(S(=O)(=O)c3ccccc3)CC2)CC(C)O1 (stereo not drawn) | - | . | . | . | . | .
Cc1ccc(-c2cc(-c3nnc4sc(COc5ccccc5)nn34)[nH]n2)cc1 | - | . | . | . | . | .
CCOC(=O)CCCSc1nc(-c2ccc3c(c2)OCO3)cc(C(F)(F)F)c1C#N | 8.7 | - | - | - | - | -
COc1cccc(N2CCN(C(=O)CSc3nc4ncccc4[nH]3)CC2)c1 | - | . | . | . | . | .
COc1ccc2nc(-c3ccc(CN4CCC5(CC4)CNc4ccccc45)cc3)c(-c3ccccc3)nc2c1 | - | - | . | . | . | .
N#Cc1cn(-c2ccccc2)nc1C(=O)c1ccccc1 | - | - | - | - | . | .
CC(=O)NC1C(=O)N=C(SCC(=O)NCc2ccccc2)NC1=O (stereo not drawn) | 10.5 | - | - | - | - | -
N#CC1(NC(=O)COC(=O)/C=C/c2ccc3ccccc3n2)CCCCC1 | 9.4 | - | - | - | 8.3 | -
Cc1nc(Nc2ccc(C(=O)O)cc2)sc1-c1ccccc1 | 9.1 | - | - | - | 9.2 | 5.4
CCOc1ccc(C(CC(=O)O)NC(=O)c2ccco2)cc1OC (stereo not drawn) | - | - | - | - | . | .
Cc1cc(-c2cn3ccccc3n2)c(C)n1-c1ccccc1 | 10 | - | - | - | - | 8.2
Cc1nc2c(sc3nc(N4CCOCC4)c4c(c32)CC(C)(C)OC4)c(-c2ccc(Cl)cc2)c1C(=O)O | 8.4 | - | - | - | - | -
SMILES | SMARCA2 act | MsrA inhibitor | MsrA act | ABCB6 inh 2 | SMARCA2 conf | VP16 Luc act
O=C(COC(=O)C12CC3CC(CC(O)(C3)C1)C2)Nc1ccc(Br)cc1F | 9.4 | - | - | - | - | 8.2
Cc1ccc(CN2CCCCC(NC(=O)c3ccccc3)C2=O)cc1 (stereo not drawn) | - | . | . | . | . | .
Cc1cc(C)c2nc(-n3nc(C)cc3N)cc(C)c2c1 | 10.4 | - | - | - | 8.2 | 6.2
Cc1ccnc(N(C(=O)c2cccs2)C(=O)c2cccs2)c1 | 11 | - | - | - | 8.3 | 6.8
CC(C)(C)NC(=O)/C=C/c1cccs1 | - | - | - | - | . | .
Cc1ccccc1NC(=O)Nc1nc2ccc(S(C)(=O)=O)cc2s1 | 9.2 | - | - | - | - | -
O=C(CCc1ccccc1)N[C@H]1[C@H](OCc2ccccc2)CCC[C@@]12C(=O)N(Cc1ccccc1)c1ccc(-c3ccsc3)cc12 | - | . | . | . | . | .
CC1=CC2(C(Cc3ccccc3)N(CC3CC3)C(=NC(=O)c3ccccc3)N2C(=O)OCc2ccccc2)n2c(=O)n(-c3ccccc3)c(=O)n2C1 (stereo not drawn) | - | . | . | . | . | .
Fc1ccc(OCc2nc3ccccc3s2)cc1 | 9.1 | - | - | - | - | 12
CCCCCCC12Cc3cc(OC)c(OC)cc3C(O1)C1=C(O2)C(C)(C)CCC1=O (stereo not drawn) | - | - | . | . | . | .
Oc1ccc(-c2cnc3ccccc3n2)cc1 | - | - | - | - | . | .
CCc1ccccc1-c1cc(C(=O)OC)c2n(c1=O)CCC2 | - | . | . | . | . | .
